In PubChem BioAssay (NCATS) one finds Potency, outcome and max response data, which are given here for 5 compounds.

Values without a mark were called inactive. Results filed as inconclusive are left out. Calls of active or inactive are those of the source. The call rests on the fitted dose curve; in most records, active means well fitted curve in the direction sought with a large enough effect; inconclusive means small, poorly fitted or top-dose-only effect, or another doubt; inactive means no such curve, though single readings can be large; an effect the other way counts as inactive or inconclusive.

The subject of assay [1] is Zika virus NS2B-NS3 protease (linked construct). The assay can be described thus: Primary screen NINDS Rhodamine qHTS for Zika virus inhibitors (AID 1347160). Further: nearly all actives have a fitted effect of over 55% in size. Further: potency means the concentration at half of the fitted maximal effect. The method, boiled down:
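Kinetic fluorescence (Ex 480 nm, Em 540 nm) over 15 min with 1.5 microM Rhodamine110 peptide and 25 nM linked protease.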

Assay [2] deals with Calcium and integrin-binding protein 1 (Homo sapiens) (UniProt Q99828). The assay is described as follows: Primary qHTS for Identification of Calcium Integrin Binding Protein 1 (CIB1) Competitor (AID 1508620).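 Further: GST tagged CIB1 binding a fluorescein labelled alphaIIb integrin peptide tracer; top concentration of the series differs between compounds; on the % scale 0 is the no-effect control and ±100 the full control effect.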 The method, boiled down:
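CIB1-GST (1 uM final) and compound incubated 15 min at room temperature before adding FITC-alphaIIb peptide tracer (100 nM final). Competition for binding read by fluorescence polarization (ex 480, em 540) after another 15 min at room temperature.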

Assay [3] in a line: Primary qHTS for inhibitors of nuclear receptor binding SET domain protein 2 (NSD2) in an isogenic RCH-ACV NSD2 p.E1099K mutant (9B) (AID 1645876). Further: on the % scale 0 is the no-effect control and ±100 the full control effect; nearly all actives have a fitted effect of over 70% in size. A general note: In qHTS, concentration-response curves come from the screen itself.
Assay [4] addresses Glutathione peroxidase 1 (Homo sapiens) (UniProt P07203). The assay can be described thus: Primary qHTS Assay for Inhibitors of Recombinant Selenoprotein Glutathione Peroxidase 1 (GPX1) (AID 1845191). Further: nearly all actives have a fitted effect of over 65% in size. The method, boiled down:
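10 nM GPX1 + cpd, 30 min RT; start w/ 1 mM GSH, 0.5 mM cumene hydroperoxide, 0.5 mM NADPH, 100 nM GR, 0.01% BSA; buffer 50 mM Tris-HCl pH 7.5, 2 mM EDTA, 150 mM NaCl; Fl 340/450, 0 & 15 min.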

For assay [5], the target named is Phospholipid hydroperoxide glutathione peroxidase GPX4 (Homo sapiens) (UniProt P36969). The assay is described as follows: Primary qHTS Assay for Inhibitors of Recombinant Selenoprotein Glutathione Peroxidase 4 (GPX4) (AID 1845192). Further: on the % scale 0 is the no-effect control and ±100 the full control effect; nearly all actives have a fitted effect of over 65% in size. Put shortly:
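NADPH consumption, followed by fluorescence at 340/450 nm between 0 and 15 min, reports GPX4 activity via coupled glutathione reductase (100 nM). Enzyme 200 nM was pre-exposed to compound 30 min; 0.5 mM cumene hydroperoxide and 1 mM GSH served as substrates.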

For assay [6], the target named is Luciferin 4-monooxygenase (Photinus pyralis) (UniProt P08659). The assay is described as follows: Primary firefly luciferase (FLuc) qHTS assay for identification of artifact compounds. (AID 1845220).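 Further: plate controls were DMSO vehicle for no effect and no enzyme for full effect; nearly all actives have a fitted effect of over 60% in size.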 The following applies: outcome: dose series up to 54.1 µM unless noted. Put shortly: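 Compounds sat 15 min at room temperature with 10 uM luciferin and 10 uM ATP (pH 7.6 Tris acetate). Firefly luciferase (10 nM final) was then added, and luminescence was read 5 min later. Data normalized to no-enzyme and DMSO controls were Hill-fitted.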

The subject of assay [7] is Nanoluciferase (engineered Oplophorus gracilirostris luciferase). The assay can be described thus: Primary Nanoluciferase (NLuc) qHTS assay for identification of artifact compounds. (AID 1845222). Further: potency means the concentration at half of the fitted maximal effect. Put shortly:
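Luminescence from secreted NLuc (filtered, 1:55-diluted S16 cell medium) read 5 min after Nano-Glo substrate; compounds preincubated 15 min, RT. Hill fits of inhibition normalized to DMSO and no-enzyme.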

A further assay relates to CRL-7250. The assay can be described thus: Cytotoxic Profiling of Annotated Libraries Using Quantitative High-Throughput Screening (AID 1296008). Further: nearly all actives have a fitted effect of over 60% in size. On max response: on the % scale 0 is the no-effect control and ±100 the full control effect. To be noted: Five cell lines viability, CellTiter-Glo ATP luminescence, 48-72 h; max response: active compounds read low. The method, boiled down:
(§1)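 Cytotoxicity was measured as CellTiter-Glo ATP luminescence, read after 10 min at room temperature. Compound treatment of the cells lasted 48 or 72 hr at 37 degrees Celsius in a qHTS format.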
A general note: In ATP-based viability assays light output follows the ATP content of the culture.

A further assay relates to HEK293. Described as above. To be noted: Five cell lines viability, CellTiter-Glo ATP luminescence, 48-72 h; max response: active compounds read low. The method, boiled down:
as §1

A further assay has as its system HaCat. The assay is described as above. The following applies: Five cell lines viability, CellTiter-Glo ATP luminescence, 48-72 h; max response: active compounds read low. The method, boiled down: as §1
For another assay, the system named is NIH3T3. Described as above. The following applies: Five cell lines viability, CellTiter-Glo ATP luminescence, 48-72 h; max response: active compounds read low. The method, boiled down: as §1
In another assay the test system is C33A. The assay can be described thus: Primary qHTS to identify gynecologic anti-cancer compounds using libraries of approved drugs and bioactive compounds (AID 1345084). Further: on the % scale 0 is the no-effect control and ±100 the full control effect; nearly all actives have a fitted effect of over 55% in size. To be noted: Gynecologic cancer cell panel viability, ATPlite luminescence, 48 h; series mostly up to 57.5 µM. The method, boiled down:
(§2)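 Luminescence from the ATPlite ATP-monitoring reagent indicates viable cell number; lower signal means cytotoxicity. Cells received compound 16 h after seeding and were exposed for 48 h across five concentrations.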

The test system of another assay is CASKI. Described as above. To be noted: Gynecologic cancer cell panel viability, ATPlite luminescence, 48 h; series mostly up to 57.5 µM. The method, boiled down:
as §2

For a further assay, the system named is Es-2. Described as above. To be noted: Gynecologic cancer cell panel viability, ATPlite luminescence, 48 h; series mostly up to 57.5 µM. Put shortly:
as §2

In the next assay the test system is Hek293T. The assay is described as above. The following applies: Gynecologic cancer cell panel viability, ATPlite luminescence, 48 h, control line for the selectivity index; series mostly up to 57.5 µM. Put shortly: as §2
For another assay, the system named is JEG-3. The assay is described as above. To be noted: Gynecologic cancer cell panel viability, ATPlite luminescence, 48 h; series mostly up to 57.5 µM. The method, boiled down: as §2
In another assay the test system is OV90. The assay is described as above. To be noted: Gynecologic cancer cell panel viability, ATPlite luminescence, 48 h; series mostly up to 57.5 µM. The method, boiled down: as §2
For the next assay, the system named is PA-1. Described as above. To be noted: Gynecologic cancer cell panel viability, ATPlite luminescence, 48 h; series mostly up to 57.5 µM. Put shortly:
as §2

Another assay has as its system Tov-21-G. Described as above. The following applies: Gynecologic cancer cell panel viability, ATPlite luminescence, 48 h; series mostly up to 57.5 µM. The method, boiled down: as §2
The subject of the next assay is Tov112D. Described as above. To be noted: Gynecologic cancer cell panel viability, ATPlite luminescence, 48 h; series mostly up to 57.5 µM. The method, boiled down: as §2

Sequence of Calcium and integrin-binding protein 1 (Homo sapiens) (Q99828 whole entry, looked up): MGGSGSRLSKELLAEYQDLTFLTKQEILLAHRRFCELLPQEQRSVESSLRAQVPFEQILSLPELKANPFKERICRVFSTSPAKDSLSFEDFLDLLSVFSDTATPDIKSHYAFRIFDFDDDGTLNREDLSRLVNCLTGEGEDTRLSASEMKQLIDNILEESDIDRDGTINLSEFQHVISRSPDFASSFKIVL
Sequence of Glutathione peroxidase 1 (Homo sapiens) (P07203 whole entry, looked up): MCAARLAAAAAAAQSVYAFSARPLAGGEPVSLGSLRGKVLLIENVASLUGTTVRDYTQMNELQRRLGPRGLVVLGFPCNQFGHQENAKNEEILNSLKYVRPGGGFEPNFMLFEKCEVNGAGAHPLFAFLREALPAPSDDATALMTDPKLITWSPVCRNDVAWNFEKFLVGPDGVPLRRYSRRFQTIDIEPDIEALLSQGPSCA
Sequence of Phospholipid hydroperoxide glutathione peroxidase GPX4 (Homo sapiens) (P36969 whole entry, looked up): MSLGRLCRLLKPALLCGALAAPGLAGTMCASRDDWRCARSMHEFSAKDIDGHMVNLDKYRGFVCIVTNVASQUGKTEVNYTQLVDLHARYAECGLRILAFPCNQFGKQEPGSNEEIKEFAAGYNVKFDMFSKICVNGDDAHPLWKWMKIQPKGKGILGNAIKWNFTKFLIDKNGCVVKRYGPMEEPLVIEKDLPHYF

For `CC(=O)O[C@@H]1[C@H]2CC[C@H]3[C@@](C)(O)[C@@H]4C[C@H](O)C(C)(C)[C@@]4(O)[C@H](O)C[C@@]13C[C@@]2(C)O`, the Potency entry in assay [1], in assay [2], in [3], in assay [4], in [5] and in assay [7] was “inactive” in each case. The Potency entry in the assay with C33A, in the assay with CASKI, with Es-2, in the assay on Hek293T, with JEG-3 and in the assay on OV90 was “inactive” each time. Further, the Potency entry with PA-1, in the assay on Tov-21-G and with Tov112D was “inactive” each time. The compound was classed as inactive (in [6]; in the assay with CRL-7250). Also, the figures for the max response with HEK293, with HaCat and in the assay on NIH3T3 were 2%, -9.56% and 4.65%, respectively.

Turning to `COC(=O)[C@]12CCCC(C)(C)C1CCc1cc(C(C)C)c(O)c(O)c12` (some centres undefined), the Potency in assay [1] was 14.1 µM (active); in assay [7], 18.6 µM (active). In addition, the Potency result (in assay [2]; in assay [3]; in assay [4]; in assay [5]; with C33A; in the assay with CASKI) was “inactive” throughout. The Potency result in the assay with Es-2, in the assay on Hek293T, with JEG-3, in the assay with OV90, with PA-1 and in the assay on Tov-21-G was “inactive” each time. For the same compound, in the assay with Tov112D, the Potency result is “inactive”. The compound was called inactive (in [6]; in the assay on HaCat). In addition, the max response with CRL-7250 was -0.302%; in the assay on HEK293, 3.53%; with NIH3T3 it was 2.35%.

Regarding `C=CC/C=C\C/C=C\CCCCCCCc1cc(O)cc(O)c1`, the Potency result (in assay [1]; in assay [2]; in assay [4]; in assay [5]; in [7]; with C33A) was “inactive” each time. Also, the Potency result in the assay on CASKI, in the assay with Es-2, in the assay with Hek293T, in the assay on JEG-3, with OV90 and with PA-1 was “inactive” each time. In addition, the Potency result in the assay with Tov-21-G and in the assay on Tov112D was “inactive” each time. Also, the call (in assay [6]; with HaCat) was inactive. Also, the max response in the assay on CRL-7250 is -22.2%; with HEK293, -20.2%; with NIH3T3 it was -20.8%.

In the case of `C/C=C1/CN2CC[C@]34C(=Nc5ccc(OC)cc53)C2C[C@@H]1C4(CO)C(=O)OC` (some centres undefined), the Potency result in [1], in [2], in assay [3], in [4], in assay [5] and in [7] was “inactive” each time. Also, the Potency entry with C33A, with CASKI, with Es-2, in the assay with Hek293T, in the assay with JEG-3 and in the assay with OV90 was “inactive” throughout. The Potency entry in the assay on PA-1, in the assay with Tov-21-G and in the assay with Tov112D was “inactive” in each case. Also, the compound was called inactive (in assay [6]; with HaCat). In addition, the max response is 0.729% in the assay on CRL-7250, 4.62% in the assay with HEK293 and 4.25% with NIH3T3.

As to `COc1ccc2c3c4n(c2c1)[C@@H](C=C(C)C)OOC(C)(C)C[C@@H]4N1C(=O)[C@@H]2CCCN2C(=O)[C@]1(O)[C@H]3OCC=C(C)C`, the Potency result in [1], in assay [2], in [3], in [4], in [5] and in assay [7] was “inactive” in each case. The Potency entry in the assay on C33A, in the assay with CASKI, in the assay on Es-2, in the assay on Hek293T, in the assay with JEG-3 and with OV90 was “inactive” throughout. In addition, the Potency result in the assay on PA-1, in the assay on Tov-21-G and in the assay on Tov112D was “inactive” throughout. Besides, the call (in assay [6]; in the assay with CRL-7250) was inactive. The max response is -3.84% with HEK293, -11% in the assay with HaCat and 0.42% in the assay with NIH3T3.
